# In PubChem BioAssay (NCATS):
# Results filed as inconclusive are left out. Values without a mark were called inactive. The call rests on the fitted dose curve; in most records, active means well fitted inhibition curve with a large enough effect; inconclusive means small, poorly fitted or top-dose-only effect, or effect the other way; inactive means flat fitted curve, though single readings scatter.
# Molecular target: ATP-dependent 6-phosphofructokinase (Trypanosoma brucei brucei) (UniProt O15648)
# Sequence (O15648 whole entry, looked up): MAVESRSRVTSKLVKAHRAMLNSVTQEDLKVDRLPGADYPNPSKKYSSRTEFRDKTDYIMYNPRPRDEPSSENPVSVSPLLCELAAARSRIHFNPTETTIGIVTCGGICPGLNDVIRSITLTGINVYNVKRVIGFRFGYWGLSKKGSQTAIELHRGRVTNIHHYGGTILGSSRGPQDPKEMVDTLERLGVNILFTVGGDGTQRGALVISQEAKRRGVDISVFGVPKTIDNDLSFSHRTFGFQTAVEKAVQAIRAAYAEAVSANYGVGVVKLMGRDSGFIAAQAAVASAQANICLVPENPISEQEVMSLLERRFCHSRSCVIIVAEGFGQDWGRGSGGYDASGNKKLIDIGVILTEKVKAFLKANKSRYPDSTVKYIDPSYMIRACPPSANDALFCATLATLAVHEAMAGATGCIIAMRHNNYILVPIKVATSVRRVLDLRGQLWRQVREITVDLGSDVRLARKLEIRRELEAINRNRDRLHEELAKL
# Assay: qHTS Assay to Find Inhibitors of T. brucei phosphofructokinase: hit validation (AID 492961);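 further: luminescence reports ADP formed as PFK phosphorylates fructose-6-phosphate with ATP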
# Details: T. brucei PFK, ADP-Glo luminescence; series mostly up to 51.4 µM; activity change, negative = inhibition: at the top concentration
# Procedure, shortened: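 PFK 1.25 nM, F6P 0.5 mM, ATP 0.1 mM, MgCl2 5 mM, 0.1 M TEA pH 8.0, Tween20 0.01%, BSA 0.1%; 45 min RT. ADP-Glo two-step detection, luminescence. qHTS titration; curve fitting with curve-class categorization.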
# On the % scale 0 is the no-effect control and ±100 the full control effect.
row,SMILES,"activity change, negative = inhibition"
1,CCCOC(C(=O)OC1CCN(C)CC1)(c1ccccc1)c1ccccc1,5.65%
2,C[C@@H]1CN(CCCn2c3ccccc3c3ccccc32)C[C@H](C)N1,1.25%
3,CCCN1CCCC[C@H]1C(=O)Nc1c(C)cccc1C,-1.8%
4,C[C@@H]1C[C@H]2[C@@H]3CCC4=CC(=O)C=C[C@]4(C)[C@@]3(F)[C@@H](O)C[C@]2(C)[C@H]1C(=O)CO,-1.63%
5,NC(CS)C(=O)O (configuration not stated),3.22%
6,COCc1c(C(C)C)nc(C(C)C)c(/C=C/[C@@H](O)C[C@@H](O)CC(=O)O)c1-c1ccc(F)cc1,-0.192%
7,CCCCN1CCCC1C(=O)Nc1c(C)cc(C)cc1C (configuration not stated),8.22%
8,Nc1ccc(C(=O)O)cc1,9.57%
9,CN=C(NC#N)NCCSCc1csc(N=C(N)N)n1,8.1%
10,CC(=O)OCC(=O)NCCCOc1cccc(CN2CCCCC2)c1,-0.4%
11,C=CCc1ccc(O)c(OC)c1,-0.595%
12,COc1cc(-c2ccc(=O)[nH]n2)ccc1OC(F)F,0%
13,c1ccc(CNCCNCc2ccccc2)cc1,-6%
14,Cc1cc(O)c(C(C)C)cc1Cl,-6.06%
15,COc1ccc(/C=C/C(=O)c2ccc(OC)cc2OC)cc1,8.53%
16,CCCCc1nc(Cl)c(CO)n1Cc1ccc(-c2ccccc2-c2nn[nH]n2)cc1,9.95%
17,CCCCCCc1ccc(O)cc1O,-0.345%
18,Clc1ccc2c(c1)CCc1cccnc1C2=C1CCNCC1,-0.598%
19,NC(=O)C(=O)N/N=C/c1ccc([N+](=O)[O-])o1,2.4%

row,SMILES,"activity change, negative = inhibition"
1,O=c1c(-c2ccccc2)c1-c1ccccc1,-7.7%
2,CCN(CC)CCOC(=O)C(c1ccccc1)C1CCCCC1 (configuration not stated),-4.33%
3,C[C@@H](CN(C)C)CN1c2ccccc2Sc2ccccc21,2.42% [at 24.3 µM]
4,O=C(CCCN1CCC(O)(c2ccc(Br)cc2)CC1)c1ccc(F)cc1,4.06% [at 24.3 µM]
5,O=C(OCCOCCO)c1ccccc1Nc1cccc(C(F)(F)F)c1,-1.46% [at 24.3 µM]
6,Cc1ccnc(NS(=O)(=O)c2ccc(N)cc2)n1,3.27% [at 24.3 µM]
7,CCOC(=O)COc1ccc2c(C)c(CCN(CC)CC)c(=O)oc2c1Cl,1.2%
8,CCCCOc1ccc(C(=O)CCN2CCCCC2)cc1,13.4% [at 24.3 µM]
9,NCCCC[C@H](N[C@@H](CCc1ccccc1)C(=O)O)C(=O)N1CCC[C@H]1C(=O)O,1.35% [at 24.3 µM]
10,COC1=CC(=O)C[C@@H](C)[C@]12Oc1c(Cl)c(OC)cc(OC)c1C2=O,4.21%
11,O=C1OCCN1/N=C/c1ccc([N+](=O)[O-])o1,5.01%
12,O=C1[C@H]2CCCC[C@H]2C(=O)N1CCCCN1CCN(c2nsc3ccccc23)CC1,10.9%
13,CN1CCC(=C2c3ccccc3Sc3ccccc32)CC1,-4.55%
14,Cc1cccc(C)c1NC(=O)CN1CCN(CCCC(c2ccc(F)cc2)c2ccc(F)cc2)CC1,1.27% [at 24.3 µM]
15,COC(=O)[C@@H]1CC2=CC(=O)CC[C@]2(C)[C@@]23O[C@@H]2C[C@@]2(C)[C@@H](CC[C@@]24CCC(=O)O4)[C@H]13,-1.58%
16,C[C@H](O)C(=O)Nc1c(I)c(C(=O)NC(CO)CO)c(I)c(C(=O)NC(CO)CO)c1I,0.63% [at 24.3 µM]
17,COc1ccc(C2C(=O)c3ccccc3C2=O)cc1,-2.04%
18,CC/C(=C(/CC)c1ccc(O)cc1)c1ccc(O)cc1,1.11%
